According to PubChem BioAssay (NCATS):
Records with an inconclusive call do not appear. Activity calls are given as the source filed them. Unless noted, calls follow the shape of the dose curve; as a rule, active = well fitted curve in the direction sought with a large enough effect; inconclusive = small, poorly fitted or top-dose-only effect, or another doubt; inactive = no such curve, though single readings can be large; an effect the other way counts as inactive or inconclusive.

Assays:
[1] = Cytometric Cell-Based qHTS for Inhibitors of the mTORC1 Signaling Pathway in MEF (Tsc2-/-, p53-/-) Cells (AID 2660);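 also: percent of cells above a phospho-rpS6 to PI ratio cutoff in each well; series mostly up to about 38 µM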
How it was run: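 Cells are plated, treated with compound for 24 hrs at 37 degree Celsius, then fixed, blocked and immunostained for phospho-rpS6 Ser235/236. Propidium iodide counterstain follows. Per-well % positive cells is derived from the PI-normalized phospho-S6 signal.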

[2] = High Content Imaging Cell-Based qHTS for Inhibitors of the mTORC1 Signaling Pathway in MEF (Tsc2-/-, p53-/-) Cells (AID 2666);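 also: percent of cells scored positive for phospho-rpS6 Ser235/236 immunostaining by imaging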
How it was run: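 Read-out: % positive cells per well, with thresholds from highest- and lowest-signal wells, based on phospho-rpS6 (Ser235/236) intensity normalized to Hoechst nuclear stain. Cells: Tsc2-/-, p53-/- MEFs carrying empty vector; compound 24 hrs, 37 degree Celsius.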

[3] = High Content Imaging Cell-Based qHTS for Inhibitors of the mTORC1 Signaling Pathway in MEF Cells (AID 2667);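 also: Tsc2-/- p53-/- MEFs stably re-expressing wild-type Tsc2 exposed 24 h; series mostly up to about 38 µM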
How it was run: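 MEF (Tsc2-/-, p53-/-, WT Tsc2 re-expressed); cpd 24 h, 37 °C; PFA fix; Alexa-488 anti-p-rpS6 Ser235/236, PI, Hoechst; IN Cell imaging; Hoechst/Alexa-488 intensity ratio; % active cells, thresholds set from rapamycin and DMSO wells.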

[4] = Cytometry Cell-Based qHTS for Inhibitors of the mTORC1 Signaling Pathway in MEF cells (AID 2668);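 also: Tsc2-/- p53-/- mouse embryonic fibroblasts stably re-expressing wild-type Tsc2; percent cells positive for phospho-rpS6 Ser235/236 relative to propidium iodide stain; series mostly up to about 38 µM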
How it was run: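 Phospho-rpS6 (Ser235/236) immunofluorescence over PI signal, scored as % positive cells using thresholds from 7.5 nM rapamycin and DMSO wells, after 24 h compound exposure of WT-Tsc2-rescued Tsc2-/-, p53-/- MEFs. PI cell count recorded for viability.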

[5] = biological target: Ubiquitin carboxyl-terminal hydrolase 2 (Homo sapiens) (UniProt O75604); assay: qHTS Validation Assay for Inhibitors of Ubiquitin-specific Protease USP2a Using CHOP2 as the Reporter (AID 463106)
Chain of Ubiquitin carboxyl-terminal hydrolase 2 (Homo sapiens) (O75604 whole entry, looked up): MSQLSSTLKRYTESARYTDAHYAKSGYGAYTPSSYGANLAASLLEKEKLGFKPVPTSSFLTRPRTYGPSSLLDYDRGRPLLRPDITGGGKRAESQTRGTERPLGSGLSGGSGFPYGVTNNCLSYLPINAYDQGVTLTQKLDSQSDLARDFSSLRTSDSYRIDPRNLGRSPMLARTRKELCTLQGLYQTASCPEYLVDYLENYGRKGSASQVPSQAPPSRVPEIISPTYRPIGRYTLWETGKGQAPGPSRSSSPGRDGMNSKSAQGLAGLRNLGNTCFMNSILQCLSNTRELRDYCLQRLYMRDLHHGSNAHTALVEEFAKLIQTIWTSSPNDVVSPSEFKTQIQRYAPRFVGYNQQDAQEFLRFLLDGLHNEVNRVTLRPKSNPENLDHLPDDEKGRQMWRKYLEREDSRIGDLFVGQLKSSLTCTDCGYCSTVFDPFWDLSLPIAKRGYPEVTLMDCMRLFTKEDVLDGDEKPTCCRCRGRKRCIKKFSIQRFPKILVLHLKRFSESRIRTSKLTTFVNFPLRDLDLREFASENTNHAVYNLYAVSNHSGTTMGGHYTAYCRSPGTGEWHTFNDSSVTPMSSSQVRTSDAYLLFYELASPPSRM
How it was run: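 USP2 core (10nM final) was preincubated with compound for 30min at RT in 20mM Tris-HCl pH 8.0, 2mM CaCl2, 2mM beta-mercaptoethanol, 0.05% CHAPS. Ub-CHOP2 and reporter substrate (25nM each) were added, and fluorescence (Ex 485/Em 531nm) was read after 60min.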

[6] = biological target: DNA polymerase III PolC-type (Bacillus subtilis (strain 168)) (UniProt P13267); assay: qHTS Validation Assay for the Inhibitors of DNA Replication in Gram-Positive Bacteria (AID 485295);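 also: reconstituted holoenzyme with PolC plus beta clamp SSB and primase; PicoGreen fluorescence of double-stranded DNA made on primed circular M13 template; series mostly up to about 57 µM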
Chain of DNA polymerase III PolC-type (Bacillus subtilis (strain 168)) (P13267 whole entry, looked up): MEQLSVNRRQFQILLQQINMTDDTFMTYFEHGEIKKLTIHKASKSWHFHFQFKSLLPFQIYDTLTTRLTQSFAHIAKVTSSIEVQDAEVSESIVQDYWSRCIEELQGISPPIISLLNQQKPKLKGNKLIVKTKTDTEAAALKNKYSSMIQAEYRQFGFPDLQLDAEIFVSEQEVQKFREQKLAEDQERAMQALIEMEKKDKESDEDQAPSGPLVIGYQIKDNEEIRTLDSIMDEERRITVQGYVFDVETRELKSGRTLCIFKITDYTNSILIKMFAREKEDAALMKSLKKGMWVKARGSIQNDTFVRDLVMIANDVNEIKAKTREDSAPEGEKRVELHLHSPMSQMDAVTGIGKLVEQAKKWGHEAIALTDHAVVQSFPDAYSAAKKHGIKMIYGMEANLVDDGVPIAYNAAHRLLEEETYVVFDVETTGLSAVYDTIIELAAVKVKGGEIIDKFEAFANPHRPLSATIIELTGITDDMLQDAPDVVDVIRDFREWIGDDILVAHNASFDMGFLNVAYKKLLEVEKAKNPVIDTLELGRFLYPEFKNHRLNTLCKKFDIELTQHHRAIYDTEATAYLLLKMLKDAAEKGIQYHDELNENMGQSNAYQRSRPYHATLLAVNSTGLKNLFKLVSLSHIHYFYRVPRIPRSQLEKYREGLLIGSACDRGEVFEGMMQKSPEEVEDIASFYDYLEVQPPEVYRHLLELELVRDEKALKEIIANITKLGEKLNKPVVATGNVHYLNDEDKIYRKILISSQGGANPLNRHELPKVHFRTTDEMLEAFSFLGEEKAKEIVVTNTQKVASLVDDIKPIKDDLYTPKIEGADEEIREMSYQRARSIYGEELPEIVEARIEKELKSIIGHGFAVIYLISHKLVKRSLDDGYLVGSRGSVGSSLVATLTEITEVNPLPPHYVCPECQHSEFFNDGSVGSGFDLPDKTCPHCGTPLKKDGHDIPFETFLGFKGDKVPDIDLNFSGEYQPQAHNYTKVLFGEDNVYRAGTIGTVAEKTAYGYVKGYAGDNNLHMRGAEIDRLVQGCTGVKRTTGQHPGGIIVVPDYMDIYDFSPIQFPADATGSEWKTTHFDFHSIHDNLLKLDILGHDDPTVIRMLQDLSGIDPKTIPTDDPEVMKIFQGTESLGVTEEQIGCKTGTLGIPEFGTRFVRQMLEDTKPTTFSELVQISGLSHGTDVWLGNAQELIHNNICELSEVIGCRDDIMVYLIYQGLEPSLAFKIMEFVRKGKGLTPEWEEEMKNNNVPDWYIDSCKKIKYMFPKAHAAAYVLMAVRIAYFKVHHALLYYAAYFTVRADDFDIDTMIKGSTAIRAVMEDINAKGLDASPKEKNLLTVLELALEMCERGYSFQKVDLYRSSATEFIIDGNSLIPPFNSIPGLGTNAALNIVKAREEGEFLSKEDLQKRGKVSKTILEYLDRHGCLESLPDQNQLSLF
How it was run: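 Double-stranded DNA product detected by PicoGreen fluorescence after EDTA quench. Compound incubated with B. subtilis holoenzyme (PolC, beta subunit, SSB, primase) before substrate addition; primed replication of M13Gori with dNTPs and NTPs at room temperature; DMSO defines 0% inhibition.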

[7] = biological target: Tumor susceptibility gene 101 protein (Homo sapiens) (UniProt Q99816); assay: qHTS Validation Assay for Iinhibitors of HIV-1 Budding by Blocking the Interaction of PTAP/TSG101 (AID 485342; calls by dose curve)
Chain of Tumor susceptibility gene 101 protein (Homo sapiens) (Q99816 whole entry, looked up, the tested form may be a part): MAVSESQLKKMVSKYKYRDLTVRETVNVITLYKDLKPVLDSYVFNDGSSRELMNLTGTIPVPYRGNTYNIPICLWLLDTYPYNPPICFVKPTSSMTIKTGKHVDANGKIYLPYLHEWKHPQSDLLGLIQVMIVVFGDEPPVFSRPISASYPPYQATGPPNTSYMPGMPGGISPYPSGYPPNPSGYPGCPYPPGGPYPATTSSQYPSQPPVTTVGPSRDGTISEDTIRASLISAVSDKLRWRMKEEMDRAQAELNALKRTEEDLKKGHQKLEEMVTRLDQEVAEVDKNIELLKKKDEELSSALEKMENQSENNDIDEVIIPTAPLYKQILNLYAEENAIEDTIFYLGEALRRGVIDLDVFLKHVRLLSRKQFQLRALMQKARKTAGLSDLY
How it was run: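 Fluorescence polarization of 50 nM FITC-PTAP peptide bound to 10 uM Tsg101 binding domain was read after 20 min room-temperature incubation with compounds, in 10 mM HEPES pH 7.5, 0.15 M NaCl, 0.01% Tween 20.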

[8] = qHTS Validation Assay to Find Inhibitors of Chronic Active B-Cell Receptor Signaling (AID 485345; active = well fitted curve in the direction sought with a large enough effect in the main read-out, with a control signal flat, not every such curve was filed as active)
How it was run: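 TMD8 ABC-DLBCL cells with dox-inducible green luciferase–IκBα fusion and red native luciferase; compounds 46 uM–3 nM, 4 h at 37C with doxycycline in 0.5% FBS IMDM. Green/red ratio normalized to basal and 10 uM MG-132.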

Measured: Potency

N[C@H](C(=O)O)[C@H](O)C(=O)O
inactive: all assays above

NC1(C(=O)O)CC1
inactive: all assays above

C=C1C[C@@]23CC[C@H]4[C@@](C)(CCC[C@@]4(C)C(=O)OC4OC(CO)C(O)C(O)C4O)[C@@H]2CC[C@]1(OC1OC(CO)C(O)C(O)C1OC1OC(CO)C(O)C(O)C1O)C3 (stereo partly specified)
not listed: [8]
inactive: all other assays above

CCCCCCC/C=C\CCCCCCCCC(=O)O
inactive: all assays above

CN1CC(O)C(O)C(O)C1CO (stereo unspecified)
inactive: all assays above

C=CCn1c(=O)c2c(nc(-c3ccc(S(=O)(=O)O)cc3)n2C)n(C)c1=O
inactive: all assays above

CC(C)[C@@H]1CC[C@@H](C)C[C@@H]1P(=O)(c1ccccc1)c1ccccc1
inactive: all assays above

CCCn1c(=O)c2c(ncn2C)n(CCC)c1=O
inactive: all assays above

N[C@@H](CS(=O)O)C(=O)O
inactive: all assays above

CC(=O)O[C@H]1Cc2ccccc2N(C(N)=O)c2ccccc21
inactive: all assays above

C[C@H]1CC2C3CCC4=CC(=O)C=C[C@]4(C)[C@@]3(Cl)[C@@H](O)C[C@]2(C)[C@@]1(O)C(=O)CO (stereo partly specified)
not listed: [8]
inactive: all other assays above

O=C(O)/C(=C/c1c(C(=O)O)[nH]c2cc(Cl)cc(Cl)c12)c1ccccc1
not listed: [7] | [8]
inactive: all other assays above

O=C1NC(=O)c2cc(Nc3ccccc3)c(Nc3ccccc3)cc21
not listed: [8]
inactive: all other assays above

CC#CCOC(=O)c1c(C)nc2sc3c(c2c1N)CCC(O)C3 (stereo unspecified)
inactive: all assays above

COc1ccc2c(c1)c(CC(=O)O)c(C)n2Cc1ccc(Cl)cc1
inactive: all assays above

Cc1ccccc1/C=C/C1=NCCN1
not listed: [8]
inactive: all other assays above

CC(C)NC[C@H](O)COc1cccc2ccccc12
inactive: all assays above

CC(=O)C(C)=O
not listed: [8]
inactive: all other assays above

CN1CCN(c2nc3cc(C(F)(F)F)ccc3n3cccc23)CC1
not listed: [8]
inactive: all other assays above

Cc1cccc(C(=O)NCN2CCN(c3ccccc3C#N)CC2)c1
inactive: all assays above

NC(=O)c1cc[n+](CC2=C(C(=O)O)N3C(=O)[C@@H](NC(=O)[C@@H](c4ccccc4)S(=O)(=O)[O-])[C@H]3SC2)cc1
inactive: all assays above

Nc1ccc(CCNc2ncnc3c2ncn3C2OC(CO)C(O)C2O)cc1 (stereo unspecified)
not listed: [8]
inactive: all other assays above

CC(C)(CO)Cc1cc(C(C)(C)C)c(O)c(C(C)(C)C)c1
not listed: [8]
inactive: all other assays above

C[C@]12C=CC(=O)C=C1CC[C@@H]1C2=CC[C@]2(C)[C@@H](C(=O)CN3CCN(c4cc(N5CCCC5)nc(N5CCCC5)n4)CC3)CC[C@@H]12
not listed: [8]
inactive: all other assays above

C=C1C[C@@]23CC[C@H]4[C@@](C)(CCC[C@@]4(C)C(=O)O)[C@@H]2CC[C@]1(O)C3
inactive: all assays above

Nc1ncnc2c1ncn2C1CCCO1 (stereo unspecified)
not listed: [8]
inactive: all other assays above
